Data: PubChem BioAssay AID2639 (National Center for Advancing Translational Sciences (NCATS), 2010)
Calls of active or inactive are those of the source. Where a call stands in place of a potency, no number is given. Calls come from the whole dose curve.

Assay: Platelet Aggregation Secondary Assay for Inhibitors of Platelet Integrin alphallb-beta3
Conditions: platelet-rich plasma, ADP-induced aggregation, absorbance 563 nm
Source text: NIH Molecular Libraries Probe Production Network [MLPCN] NIH Chemical Genomics Center [NCGC] MLPCN Grant: 1 R03 MH083257-01 Assay Provider: Barry Coller, Rockefeller University NCGC Assay Overview: The alphaIIbbeta3 receptor plays a vital role in hemostasis and thrombosis, where receptor deficiency causes the hemorrhagic disorder, Glanzmann thrombasthenia, and uncontrolled receptor activation causes thrombosis and blood vessel occlusion. Small molecule inhibitors of alphaIIbbeta3, tirofiban and eptifibatide, have undesirable side effects thought to arise from conformational changes in alphaIIbbeta3. These changes transiently activate the receptor to cause spontaneous platelet aggregation and thrombus formation. […] This secondary assay measures platelet aggregation (Blue et al., 2008). Platelets are induced to aggregate and aggregation is tracked by the change in absorbance over time. Inhibitors of alphaIIbbeta3 block platelet aggregation and decrease the rate of change in absorbance.
NCGC Assay Protocol Summary: Untreated 96-well polystyrene plates (Nunc, Rochester, NY) were blocked for at least 1 hour with HBMT (138 mM NaCl, 12 mM NaHCO3, 10 mM HEPES, 2.7 mM KCl, 0.4 mM NaH2PO4, 0.1% glucose, 0.35% BSA, pH 7.4). Compounds (33 uL in HBMT) and citrated platelet-rich plasma (67 uL) were added to the wells. After plates equilibrated at 37 C in the plate reader (SpectraMax; Molecular Devices, Sunnyvale, CA) for 10 minutes, aggregation was initiated by adding ADP (5 uM final concentration; Chrono-Log Corp, Havertown, PA). Absorbance (Abs) was measured at 563 nm every 10 seconds with 3 seconds of shaking between determinations for 8 minutes. Reference Blue R, Murcia M, Karan C, Jirouskova M, and Coller BS. Application of high-throughput screening to identify a novel alphaIIb-specific small- molecule inhibitor of alphaIIbbeta3-mediated platelet interaction with fibrinogen. Blood. 2008, 111(3):1248-56

SMILES | outcome | Potency
CCc1nn2c(=O)cc(N3CCN(C)CC3)nc2s1 | inactive | 
CCc1nn2c(=O)cc(N3CCNCC3)nc2s1 |  | 8.4 µM (active)
CCc1nn2c(=O)c(F)c(N3CCNCC3)nc2s1 |  | 8.3 µM (active)
CCc1nn2c(=O)c(C)c(N3CCNCC3)nc2s1 | inactive | 
O=c1cc(N2CCNCC2)nc2sc(C3CC3)nn12 | inactive | 
Cc1nn2c(=O)cc(N3CCNCC3)nc2s1 | inactive | 
